# A selection: hits, their analogues and other compounds. The true share with any hit is near 0.44%.
# EPAC1 agonist: EPAC1 (human) agonism. AID 720707. 360,000 compounds, 0.073% hits. Potency, µM (top dose mostly 154 µM), inactives show top-dose activation, usual class: activators. EPAC1 agonist qHTS, biochemical assay; response scale: 100% = response to 6.5 mM cAMP; also: nearly all actives have a fitted effect of over 60% in size
#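 Read-out is the fluorescence drop as BODIPY-GDP leaves Rap1B (480 nm excitation, 540 nm emission), recorded every 5 minutes over 30 minutes. Reactions held 100 nM EPAC1, 250 nM Rap1B–BODIPY-GDP and 50 uM GDP, with 6.5 mM cAMP setting full activation.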
# EPAC2 ag: EPAC2 (human) agonism | 360,000 compounds, 0.079% hits | EPAC2 activation, biochemical qHTS; response scale: 100% = 6.5 mM cAMP response | AID 720711 | Potency, µM (titrated, usually from 154 µM), for the others: at the top dose activation, hits mostly activators; also: nearly all actives have a fitted effect of over 50% in size
# Target sequence (Q8WZA2 whole entry, looked up): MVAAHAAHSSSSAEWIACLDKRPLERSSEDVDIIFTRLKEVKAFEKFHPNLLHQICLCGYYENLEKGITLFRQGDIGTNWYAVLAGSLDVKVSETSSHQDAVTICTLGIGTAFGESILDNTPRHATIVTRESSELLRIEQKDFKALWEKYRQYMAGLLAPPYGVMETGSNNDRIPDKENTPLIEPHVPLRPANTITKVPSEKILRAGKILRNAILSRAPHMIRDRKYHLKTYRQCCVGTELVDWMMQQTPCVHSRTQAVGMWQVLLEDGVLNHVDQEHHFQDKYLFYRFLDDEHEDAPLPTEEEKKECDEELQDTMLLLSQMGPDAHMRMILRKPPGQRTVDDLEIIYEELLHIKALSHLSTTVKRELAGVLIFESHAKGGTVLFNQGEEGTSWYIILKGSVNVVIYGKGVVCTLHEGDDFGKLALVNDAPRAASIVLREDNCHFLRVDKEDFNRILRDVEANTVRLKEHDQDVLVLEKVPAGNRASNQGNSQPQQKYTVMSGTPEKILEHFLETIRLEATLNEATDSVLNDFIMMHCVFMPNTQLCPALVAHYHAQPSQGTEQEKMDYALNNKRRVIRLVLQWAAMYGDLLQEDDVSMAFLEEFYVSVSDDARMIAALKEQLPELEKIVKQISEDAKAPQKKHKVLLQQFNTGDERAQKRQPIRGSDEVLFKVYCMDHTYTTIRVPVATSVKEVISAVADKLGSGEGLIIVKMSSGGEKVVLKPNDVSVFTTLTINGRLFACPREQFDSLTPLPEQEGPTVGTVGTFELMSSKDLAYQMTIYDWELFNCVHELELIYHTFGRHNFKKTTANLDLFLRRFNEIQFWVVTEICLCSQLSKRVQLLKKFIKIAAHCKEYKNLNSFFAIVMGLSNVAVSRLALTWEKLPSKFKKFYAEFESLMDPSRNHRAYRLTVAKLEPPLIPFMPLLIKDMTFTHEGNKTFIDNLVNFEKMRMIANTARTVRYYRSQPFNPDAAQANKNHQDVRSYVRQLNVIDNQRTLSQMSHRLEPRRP
#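 Guanine nucleotide exchange by EPAC2 is measured as reduced fluorescence of BODIPY-GDP once it is released from 250 nM Rap1B. Plates are read kinetically for 30 min at room temperature; results are scaled to 6.5 mM cAMP.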
# EPAC1 antag: blocks human EPAC1 exchange factor. EPAC1 GEF assay, Rap1b-BODIPY-GDP exchange fluorescence. 360,000 compounds, 0.14% hits. O95398. AID 720709. Potency, µM (top dose mostly 115 µM), without a hit: at the top dose activity change, negative = inhibition, most hits filed as inhibitors;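 also: plate controls were vehicle for no effect and positive control for full effect; nearly all actives have a fitted effect of over 50% in size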
# USP1 inh: USP1/UAF1 (human) deubiquitinase inhibition. recombinant USP1/UAF1, Ub-Rhodamine cleavage fluorescence. O94782. Potency, µM (titrated, usually from 57.1 µM), for inactives: top-dose activity change, negative = inhibition, hits mostly inhibitors. 390,000 compounds, 0.23% hits; also: % is scaled to controls: 0 for no effect and ±100 for the full control effect; nearly all actives have a fitted effect of over 60% in size
#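 In this screen, compounds sit with the deubiquitinase complex (1nM) for 15 min at room temperature before Ub-Rho is added at 150nM final. Fluorescence rise is then followed for 6 reads every 60 seconds.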
# EPAC2 antagonist: blocks human EPAC2 exchange factor | AID 720708 | EPAC2 GEF exchange of Rap1B-BODIPY-GDP, fluorescence | Q8WZA2 | 360,000 compounds, 0.18% hits | Potency, µM (doses to about 114 µM), for the others: top-dose activity, negative = inhibition, actives largely listed as inhibitors; also: % is scaled to controls: 0 for no effect and ±100 for the full control effect; nearly all actives have a fitted effect of over 45% in size
# * = called active by the depositor; ? = inconclusive; . = no result given; [ ] = dose if it differs, or a comment. Calls follow the shape of the dose curve; as a rule, active = well fitted curve in the direction sought with a large enough effect; inconclusive = small, poorly fitted or top-dose-only effect, or another doubt; inactive = no such curve, though single readings can be large; an effect the other way counts as inactive or inconclusive. Potency is read from the fitted curve at half-maximal effect.
SMILES,EPAC1 agonist,EPAC2 ag,EPAC1 antag,USP1 inh,EPAC2 antagonist
CCCCCN1C(=O)c2cc(OC)ccc2[C@@]2(C(=O)OCC)Cc3cc(Cl)ccc3[C@@H]12,-3%,2%,-12%,.,-26%
Cn1cc(C=C2C(=O)NC(=O)NC2=O)c2ccccc21,13%,?,-29%,28µM*,43%
Cc1cc2c(C(F)(F)F)cc(=O)oc2c2c1NCCC2,19%,?,0%,?,23%
Cc1ccc2scc(N3CCN(C)CC3)c(=O)c2c1,.,.,.,7%,.
Cn1ncnc2c(=O)n(C)c(=O)nc1-2,-7%,?,?,0.032µM*,-29%
Cc1ccc(-n2c(/C=C/c3cc(Br)cs3)nc3ccccc3c2=O)cc1C,.,.,.,-10%,.
C=CC[C@@H](CC(=O)N(CCO)Cc1ccccc1)C(=O)NC[C@H](OC(=O)[C@@H](CC=C)CC(=O)OC(C)(C)C)c1ccccc1,-18%,-5%,-29%,-19%,?
CCOc1ccc(CN(CCc2ccc3c(c2)OCO3)Cc2cccc(Br)c2)cc1,.,.,.,13%,.
Cc1ccc(NC(=O)CN2C(=O)CN=C(c3ccccc3)c3ccccc32)cc1Cl,.,.,.,-18%,.
O=C1C(=Cc2cn(-c3ccccc3)nc2-c2ccc(OCc3ccc(Cl)cc3)cc2)SC(=S)N1CCS(=O)(=O)O,7%,25%,?,.,44%
Cc1ccccc1N1C(=O)NC(=O)/C(=C/c2ccc(N3CCOCC3)o2)C1=O,19%,-9%,25%,25µM*,-20%
CCCCN1C(=O)/C(=C\c2ccco2)C(=O)N(CCc2ccccc2)C1=O,0%,7%,25µM*,-12%,-1%
COc1ccc(-c2noc(=O)n2Cc2cc(C)ccc2C)cc1,-7%,-1%,-7%,-14%,?
Cc1ccccc1N1C(=O)NC(=O)/C(=C\c2cc(Br)c(N3CCOCC3)o2)C1=O,9%,11%,18%,?,-17%
Cc1c(NS(=O)(=O)c2ccccc2)ccc([N+](=O)[O-])c1Cl,-6%,-1%,-29%,-7%,40µM*
O=C(C[C@@H]1C[C@@H]2c3cc(NS(=O)(=O)c4ccc(F)cc4)ccc3O[C@@H]2[C@H](CO)O1)N1CCc2ccccc2C1,9%,9%,-8%,?,-25%
O=[N+]([O-])c1ccc(N2CCCCCC2)c2nonc12,100µM*,100µM*,67%,28µM*,42%
CCC(C)c1ccc(N2C(=O)NC(=O)/C(=C/c3cccn3CCOc3ccc(C)cc3)C2=O)cc1 (centres undefined),-23%,-31%,45µM*,1%,-2%
COC1C(OC(=O)c2ccc(C)[nH]2)C(O)C(Oc2ccc3c(O)c(NC(=O)c4ccc(O)c(CC=C(C)C)c4)c(=O)oc3c2Cl)OC1(C)C (centres undefined),-11%,-2%,40µM*,-7%,-15%
O=c1c2ccccc2nc(/C=C\c2cccc(Br)c2)n1-c1ccc(O)cc1,.,.,.,-14%,.
COc1cccc2c1C(=O)c1c(O)c3c(c(O)c1C2=O)CC(O)(C(C)=NO)CC3OC1CC(N)C(O)C(C)O1 (centres undefined),6%,11%,10%,25µM*,37%
COc1cc(/C=C/c2nc3ccccc3c(=O)n2-c2cccc(O)c2)ccc1O,5%,-1%,50µM*,-11%,-2%
CCN(CC)C(=O)c1ccc2c(c1)C1C=CCC1C(C(=O)O)N2 (centres undefined),21%,6%,-14%,25µM*,38%
CCOC(=O)c1c(N)n(CCN2CCCCC2)c2nc3ccccc3nc12,-2%,1%,-9%,-7%,8%
O=c1cc(C(F)(F)F)c2cc3c4c(c2o1)CCCN4CCC3,?,45µM*,99%,375%,21%
SMILES,EPAC1 agonist,EPAC2 ag,EPAC1 antag,USP1 inh,EPAC2 antagonist
CCOC(=O)[C@]12Cc3ccccc3[C@H]1N(Cc1ccccc1)C(=O)c1cc(OC)ccc12,4%,8%,-24%,.,28µM*
CCCCc1nn2c(=O)cc(COC(=O)Cc3ccccc3)nc2s1,.,.,.,-5%,.
CCC(C)NC(=O)c1c(N)n(CCCOC)c2nc3ccccc3nc12 (centres undefined),3%,11%,-4%,32µM*,-7%[57.1 µM]
CCCCn1c(NS(=O)(=O)c2ccccc2)c(C(=O)OCC)c2nc3ccccc3nc21,3%,11%,-17%,22µM*,-6%
Cc1ccc(C(=O)Oc2cc(N)n(S(=O)(=O)c3ccc(F)cc3)n2)cc1,-3%,4%,?,-10%,-18%
CCCCn1c(NC(=O)c2ccc(Br)o2)c(C(=O)OCC)c2nc3ccccc3nc21,-5%,13%,?,25µM*,?
Cc1ccc(N2C(=O)NC(=O)/C(=C\c3cccn3C(C)(C)C)C2=O)cc1,-12%,-16%,-11%,-17%,7%[57.1 µM]
CCOC(=O)[C@]12Cc3cc(Cl)ccc3[C@H]1N(C(C)C)C(=O)c1ccccc12,-7%,9%,-5%,.,17µM*
O=[N+]([O-])c1ccc(NCc2ccccc2)c2nonc12,56µM*,56µM*,34%,22µM*,36%
CCOC(=O)[C@]12Cc3cc(OC)ccc3[C@H]1N(Cc1ccccc1)C(=O)c1cc(OC)ccc12,-8%,6%,-13%,.,-29%
COc1cc(/C=C/c2nc3ccccc3c(=O)n2-c2ccccc2O)ccc1O,9%,2%,?,?,-26%
Clc1cc(Cl)c(-c2cc(Cl)c(Cl)cc2Cl)cc1Cl,1%,9%,-23%,-22%,4µM*
COc1cc2c(cc1O)[C@@H]1Cc3ccc(OC)c(O)c3CN1CC2,-7%,9%,-30%,14µM*,8%
O=C1NC(=O)N(Cc2ccccc2)C(=O)/C1=C\c1ccco1,-15%,-3%,?,-15%,-3%

# Screens as filed in PubChem BioAssay.
